Experimental data reported in PubChem BioAssay (Tox21).
Inconclusive results are not listed. Some compounds were tested as several samples or in several runs, with calls that do not always agree. Active and inactive are the calls of the source. Unless noted, calls come from the whole dose curve.

Columns and labels:
[1] = qHTS assay to identify small molecule agonists of the peroxisome proliferator-activated receptor delta (PPARd) signaling pathway - cell viability counter screen (AID 743211; active = well fitted curve in the direction sought with a large enough effect in the repeat runs; an effect the other way counts as inactive or inconclusive; note: nearly all actives have a fitted effect of over 55% in size)
In short: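 Read-out: CellTiter-Glo luminescence, 30 min RT, measured in the same wells as the beta-lactamase reporter. Cells: GeneBLAzer PPAR delta UAS-bla HEK293H, 3000 cells/well, compound exposure 17 h at 37C.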

[2] = target: Peroxisome proliferator-activated receptor delta (Homo sapiens) (UniProt Q03181); assay: qHTS assay to identify small molecule agonists of the peroxisome proliferator-activated receptor delta (PPARd) signaling pathway (AID 743212)
Peroxisome proliferator-activated receptor delta (Homo sapiens), sequence (Q03181 whole entry, looked up): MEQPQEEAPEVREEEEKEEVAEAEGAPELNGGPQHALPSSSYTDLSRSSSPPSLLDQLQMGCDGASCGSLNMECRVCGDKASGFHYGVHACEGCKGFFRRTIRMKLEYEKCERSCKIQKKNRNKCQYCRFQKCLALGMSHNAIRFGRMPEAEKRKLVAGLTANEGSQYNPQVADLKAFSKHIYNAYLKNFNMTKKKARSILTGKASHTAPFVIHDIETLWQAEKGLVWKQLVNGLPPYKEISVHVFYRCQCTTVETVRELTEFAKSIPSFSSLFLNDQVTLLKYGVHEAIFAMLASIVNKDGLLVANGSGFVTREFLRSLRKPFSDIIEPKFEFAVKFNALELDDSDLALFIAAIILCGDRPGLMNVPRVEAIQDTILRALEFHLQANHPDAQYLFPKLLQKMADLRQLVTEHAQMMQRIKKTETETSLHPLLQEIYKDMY
In short: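 A PPARd-bla HEK293H line with beta-lactamase under an Upstream Activator Sequence is treated with compounds at 37 C. Substrate loading for 2 h at room temperature precedes the fluorescence measurement.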

[3] = qHTS assay to identify small molecule antagonists of the peroxisome proliferator-activated receptor delta (PPARd) signaling pathway - cell viability counter screen (AID 743213; active = well fitted curve in the direction sought with a large enough effect in the repeat runs; an effect the other way counts as inactive or inconclusive; note: nearly all actives have a fitted effect of over 50% in size)
In short: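 HEK293H cells with the PPARd UAS-bla reporter, co-treated 17 h at 37 C with compounds and L165041 (300 nM final), were lysed with CellTiter-Glo. Luminescence indicated viable cell content.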

[4] = target: Peroxisome proliferator-activated receptor delta (Homo sapiens) (UniProt Q03181); assay: qHTS assay to identify small molecule antagonists of the peroxisome proliferator-activated receptor delta (PPARd) signaling pathway (AID 743215; active = well fitted inhibition curve with a large enough effect in the signal ratio in the repeat runs, not every such curve was filed as active; the % refers to the signal ratio;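 note: cells stimulated with agonist L165041 at 300 nM final during compound exposure; series mostly up to about 62 µM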)
In short: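 Antagonist-mode beta-lactamase reporter screen: HEK293H cells with UAS-bla under PPARd control, stimulated by 300 nM L165041 (final) alongside test compound for 17 h at 37 C, then FRET fluorescence after 2 h substrate incubation.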

[5] = qHTS assay to identify small molecule agonists of the farnesoid-X-receptor (FXR) signaling pathway - cell viability counter screen (AID 743218; active = well fitted curve in the direction sought with a large enough effect in the repeat runs; an effect the other way counts as inactive or inconclusive; note: nearly all actives have a fitted effect of over 45% in size)
In short: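 In GeneBLAzer FXR-UAS-bla HEK 293T cells, compounds act for 16 h at 37 C. Cell viability is then scored in the reporter wells by CellTiter-Glo, 30 min at RT, luminescence.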

[6] = target: Bile acid receptor (Homo sapiens) (UniProt Q96RI1); assay: qHTS assay to identify small molecule agonists of the farnesoid-X-receptor (FXR) signaling pathway (AID 743220; active = well fitted activation curve with a large enough effect in the signal ratio in the repeat runs, not every such curve was filed as active; the % refers to the signal ratio)
Bile acid receptor (Homo sapiens), sequence (Q96RI1 whole entry, looked up): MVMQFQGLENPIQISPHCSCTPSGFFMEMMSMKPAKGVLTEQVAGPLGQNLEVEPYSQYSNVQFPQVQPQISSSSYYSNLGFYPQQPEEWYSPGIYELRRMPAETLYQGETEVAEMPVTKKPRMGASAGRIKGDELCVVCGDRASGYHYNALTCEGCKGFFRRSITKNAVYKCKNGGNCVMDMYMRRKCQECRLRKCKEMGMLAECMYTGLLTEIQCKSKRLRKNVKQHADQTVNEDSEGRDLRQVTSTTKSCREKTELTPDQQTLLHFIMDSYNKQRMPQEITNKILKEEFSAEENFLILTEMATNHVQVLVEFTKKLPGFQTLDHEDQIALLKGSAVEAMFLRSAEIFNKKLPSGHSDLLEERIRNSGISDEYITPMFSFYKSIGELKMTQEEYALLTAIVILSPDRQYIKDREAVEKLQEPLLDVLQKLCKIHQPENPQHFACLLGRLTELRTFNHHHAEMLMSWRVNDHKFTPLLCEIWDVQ
In short: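 Beta-lactamase reporter under UAS control in GeneBLAzer FXR HEK 293T cells (5000/well) measured with LiveBLAzer FRET substrate after 2 h at room temperature. Compound exposure lasted 16 h at 37C.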

[7] = qHTS assay to identify small molecule antagonists of the farnesoid-X-receptor (FXR) signaling pathway - cell viability counter screen (AID 743221; active = well fitted cell-killing curve with a large enough effect in the repeat runs, not every such curve was filed as active; note: nearly all actives have a fitted effect of over 50% in size)
In short: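 HEK 293T FXR-bla cells, 5 h pre-incubation; compound + CDCA 50 uM final, 16 h, 37 C; beta-lactamase FRET read first, then CellTiter-Glo luminescence, 30 min RT.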

[8] = qHTS assay to identify small molecule agonists of the vitamin D receptor (VDR) signaling pathway - cell viability counter screen (AID 743224; active = well fitted curve in the direction sought with a large enough effect in the repeat runs; an effect the other way counts as inactive or inconclusive; note: series mostly up to about 63 µM; nearly all actives have a fitted effect of over 50% in size)
In short: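 VDR-bla cell line, quantitative HTS format; 16 h compound incubation (37C, 5% CO2); ATP-based CellTiter-Glo luminescence measured in the reporter assay wells.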

[9] = qHTS assay to identify small molecule agonists of the NFkB signaling pathway - cell viability counter screen (AID 1159515); note: series mostly up to about 61 µM; nearly all actives have a fitted effect of over 55% in size
In short: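 Viability in NFkB-bla ME-180 cells was measured by CellTiter-Glo luminescence, 30 min room temperature, in wells already treated 5 hr with compounds and read for reporter FRET.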

[10] = qHTS assay to identify small molecule agonists of the endoplasmic reticulum stress response signaling pathway (AID 1159516; active = well fitted activation curve with a large enough effect in the signal ratio in the repeat runs, not every such curve was filed as active; the % refers to the signal ratio)
In short: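 ER stress element reporter (bla) in HeLa. 1,500 cells/well, overnight attachment; 5 hr compound; 2 hr RT substrate; dual-emission fluorescence.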

[11] = qHTS assay to identify small molecule agonists of the endoplasmic reticulum stress response signaling pathway - cell viability counter screen (AID 1159517);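 note: HeLa cells carrying an ER stress response element beta-lactamase reporter; series mostly up to about 61 µM; nearly all actives have a fitted effect of over 50% in size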
In short: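 CellTiter-Glo was added to wells already read for beta-lactamase FRET, and luminescence was recorded 30 min later. Cells: ESRE-bla HeLa, 1,500 per well, compound exposure 5 hr at 37 C.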

[12] = qHTS assay to identify small molecule antagonists of the retinoid-related orphan receptor gamma (ROR-gamma) signaling pathway - cell viability counter screen (AID 1159520; active = well fitted curve in the direction sought with a large enough effect in the repeat runs; an effect the other way counts as inactive or inconclusive; note: nearly all actives have a fitted effect of over 50% in size)
In short: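 Tet-on ROR gamma CHO cells (1,000/well) were plated 4 hr, given compounds in DMSO for 2 hr at 37 C, then induced with 1 uM final doxycycline for 16 hr. Viability was read as ATP by CellTiter-Glo luminescence after 30 min.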

[13] = target: Nuclear receptor ROR-gamma (Homo sapiens) (UniProt P51449); assay: qHTS assay to identify small molecule antagonists of the retinoid-related orphan receptor gamma (ROR-gamma) signaling pathway (AID 1159521; active = well fitted curve in the direction sought with a large enough effect in the repeat runs; an effect the other way counts as inactive or inconclusive)
In short: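 Luminescence readout (ONE-Glo, 30 min RT) after 16 h doxycycline induction; loss of signal scored as antagonism. CHO cells with TET-inducible RORγ and RORE-LUC reporter; compounds added 2 h before 1 uM final doxycycline.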

[14] = qHTS assay to identify small molecule agonists of the AP-1 signaling pathway - cell viability counter screen (AID 1159525); note: nearly all actives have a fitted effect of over 55% in size
In short: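 ME-180 AP-1-bla, 2500 cells/well, Opti-MEM + 0.5% dialyzed FBS; overnight 37 °C; cpd 15-pt titration, 5 h 37 °C; CellTiter-Glo 30 min RT; luminescence read; normalised to TOAB and DMSO controls.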

[15] = qHTS assay to identify small molecule agonists of the AP-1 signaling pathway (AID 1159526)
[16] = target: Retinoic acid receptor RXR-alpha (Homo sapiens) (UniProt P19793); assay: qHTS assay to identify small molecule agonists of the RXR signaling pathway (AID 1159527); note: nearly all actives have a fitted effect of over 35% in size; note: potency is the fitted concentration of half-maximal effect
Retinoic acid receptor RXR-alpha (Homo sapiens), sequence (P19793 whole entry, looked up): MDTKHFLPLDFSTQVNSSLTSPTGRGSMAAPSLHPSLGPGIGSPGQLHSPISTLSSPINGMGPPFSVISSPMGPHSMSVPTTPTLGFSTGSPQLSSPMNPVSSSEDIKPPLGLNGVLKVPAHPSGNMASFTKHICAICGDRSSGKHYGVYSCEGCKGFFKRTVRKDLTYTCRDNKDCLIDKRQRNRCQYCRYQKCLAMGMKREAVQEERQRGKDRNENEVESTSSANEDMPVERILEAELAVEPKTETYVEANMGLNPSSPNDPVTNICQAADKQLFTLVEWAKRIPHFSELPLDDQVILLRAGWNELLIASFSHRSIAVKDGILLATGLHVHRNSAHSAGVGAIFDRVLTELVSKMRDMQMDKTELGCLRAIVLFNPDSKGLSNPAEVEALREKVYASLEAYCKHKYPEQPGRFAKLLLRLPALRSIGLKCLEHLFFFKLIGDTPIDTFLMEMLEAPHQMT
In short: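 Agonist mode; 9-cis retinoic acid positive control. HEK 293T UAS-bla reporter cells, 2% charcoal-stripped FBS, 16 hr compound exposure at 37 C/5% CO2. LiveBLAzer B/G FRET substrate 2 hr RT; ex 405, em 460/530 nm.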

[17] = target: Bile acid receptor (Homo sapiens) (UniProt Q96RI1); assay: qHTS assay to identify small molecule antagonists of the farnesoid-X-receptor (FXR) signaling pathway (AID 743217; active = well fitted inhibition curve with a large enough effect in the signal ratio in the repeat runs, not every such curve was filed as active; the % refers to the signal ratio)
In short: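 Beta-lactamase reporter under UAS control in HEK 293T cells; compound exposure 16 h at 37 °C in the presence of chenodeoxycholic acid (50 uM final); signal from B/G FRET substrate after 2 h at room temperature.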

[18] = target: Vitamin D3 receptor (Homo sapiens) (UniProt P11473); assay: qHTS assay to identify small molecule antagonists of the vitamin D receptor (VDR) signaling pathway (AID 743223; active = well fitted inhibition curve with a large enough effect in the signal ratio in the repeat runs, not every such curve was filed as active; the % refers to the signal ratio)
Vitamin D3 receptor (Homo sapiens), sequence (P11473 whole entry, looked up): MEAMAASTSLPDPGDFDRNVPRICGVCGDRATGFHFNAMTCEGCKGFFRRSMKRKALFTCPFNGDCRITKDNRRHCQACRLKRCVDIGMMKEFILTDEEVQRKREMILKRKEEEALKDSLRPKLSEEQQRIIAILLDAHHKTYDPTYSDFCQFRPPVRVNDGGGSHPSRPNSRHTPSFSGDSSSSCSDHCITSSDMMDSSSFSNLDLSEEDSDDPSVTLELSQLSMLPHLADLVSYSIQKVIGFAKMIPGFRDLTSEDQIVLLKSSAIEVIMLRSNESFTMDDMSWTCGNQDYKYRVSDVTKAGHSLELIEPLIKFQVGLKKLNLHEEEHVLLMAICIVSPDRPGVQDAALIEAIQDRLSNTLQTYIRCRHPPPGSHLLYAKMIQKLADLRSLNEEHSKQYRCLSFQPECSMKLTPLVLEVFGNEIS
In short: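 Beta-lactamase reporter read-out: FRET substrate fluorescence after 2 h at room temperature, following 16 h exposure of VDR-bla cells to test compound plus 3 nM (final) 1alpha,25-dihydroxyvitamin D3 agonist at 37C.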

[19] = target: Vitamin D3 receptor (Homo sapiens) (UniProt P11473); assay: qHTS assay to identify small molecule agonists of the vitamin D receptor (VDR) signaling pathway (AID 743222)
In short: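 Agonist activity measured in VDR-bla reporter cells. Exposure 16 h, 37C, 5% CO2; detection by B/G FRET substrate, 2 h RT.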

[20] = qHTS assay to identify small molecule antagonists of the vitamin D receptor (VDR) signaling pathway - cell viability counter screen (AID 743225; active = well fitted curve in the direction sought with a large enough effect in the repeat runs; an effect the other way counts as inactive or inconclusive; note: nearly all actives have a fitted effect of over 50% in size)
In short: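 Viability counter screen run in the same wells as the beta-lactamase reporter assay: HEK 293T VDR-UAS-bla cells, 16 h compound exposure at 37C with 3 nM (final) 1-alpha,25-dihydroxyvitamin D3. CellTiter-Glo luminescence, 30 min, room temperature.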

Measured: Potency

CCCN(CCC)C(=O)Cc1c(-c2ccc(Cl)cc2)nc2ccc(Cl)cn12
not listed: [17] | [18] | [19] | [20]
inactive: all other assays above

CON(C)C(=O)Nc1ccc(Cl)cc1
not listed: [6] | [19] | [20]
inactive: all other assays above

SCc1ccccc1
not listed: [6] | [19] | [20]
inactive: all other assays above

O=C1CC[C@@]2(O)[C@H]3Cc4ccc(O)c5c4[C@@]2(CCN3CC2CC2)[C@H]1O5
not listed: [2] | [4] | [8] | [18] | [19] | [20]
inactive: all other assays above

CC(C)c1ccc(NC(=O)N(C)C)cc1
not listed: [5] | [6] | [17]
inactive: all other assays above

O=C(O)C(F)(F)C(F)(F)C(F)(F)C(F)(F)C(F)(F)F
not listed: [2] | [6] | [17]
inactive: all other assays above

COC(=O)C1(O)c2ccccc2-c2ccccc21
not listed: [6] | [16] | [17] | [18] | [20]
inactive: all other assays above

CCSCc1ccccc1OC(=O)NC
not listed: [1] | [3] | [5] | [8]
inactive: all other assays above

CCC1(CCC(C)C)C(=O)NC(=O)NC1=O
not listed: [1] | [5] | [6] | [7] | [8] | [17] | [18] | [19]
inactive: all other assays above

CCCC[P+](CC)(CCCC)CCCC (tested in a mixture with another compound)
not listed: [2] | [4] | [6] | [17]
inactive: all other assays above

CCOC(=O)c1cncn1C(C)c1ccccc1 (centres undefined)
not listed: [1] | [6] | [8] | [17] | [18] | [19] | [20]
inactive: all other assays above

C[C@]12CC[C@H]3[C@@H](CCC4=CC(=O)CC[C@@H]43)[C@@H]1CC[C@@H]2OC(=O)CCc1ccccc1
not listed: [1] | [5] | [6] | [17]
inactive: all other assays above

Clc1ccc2ccccc2c1
not listed: [1] | [3] | [18] | [19] | [20]
inactive: all other assays above

CCOC(=O)NC(O)C(Cl)(Cl)Cl (centres undefined)
not listed: [2] | [4] | [18] | [19]
inactive: all other assays above

C=CCN1C[C@H](C)N([C@H](c2ccc(C(=O)N(CC)CC)cc2)c2cccc(OC)c2)C[C@H]1C
not listed: [6] | [16] | [17] | [20]
inactive: all other assays above

ClCc1ccccc1Cl
not listed: [1] | [2] | [3] | [4] | [6] | [18] | [19]
inactive: all other assays above

O=C(O)C(F)(F)C(F)(F)C(F)(F)C(F)(F)C(F)(F)C(F)(F)C(F)(F)C(F)(F)F
active: [16] 21.9 µM
not listed: [2] | [4] | [5] | [6] | [8] | [20]
inactive: all other assays above

CCOC(=O)C1OC1(C)c1ccccc1 (centres undefined)
13.9 µM (active) and inactive: [16]
not listed: [2] | [4] | [6] | [17] | [18] | [19]
inactive: all other assays above
